TRPV1 agonist – human TRPV1 agonism. Q8NER1. TRPV1-expressing cells, Fluo-8 calcium influx, agonist mode. activation, % at 8.33 µM. 320,000 tested, 0.19% active. AID 540275; in the data active means activation above about 80%; inconclusive means between about 30% and that limit; further: 0% is about no effect
Target sequence (Q8NER1 whole entry, looked up): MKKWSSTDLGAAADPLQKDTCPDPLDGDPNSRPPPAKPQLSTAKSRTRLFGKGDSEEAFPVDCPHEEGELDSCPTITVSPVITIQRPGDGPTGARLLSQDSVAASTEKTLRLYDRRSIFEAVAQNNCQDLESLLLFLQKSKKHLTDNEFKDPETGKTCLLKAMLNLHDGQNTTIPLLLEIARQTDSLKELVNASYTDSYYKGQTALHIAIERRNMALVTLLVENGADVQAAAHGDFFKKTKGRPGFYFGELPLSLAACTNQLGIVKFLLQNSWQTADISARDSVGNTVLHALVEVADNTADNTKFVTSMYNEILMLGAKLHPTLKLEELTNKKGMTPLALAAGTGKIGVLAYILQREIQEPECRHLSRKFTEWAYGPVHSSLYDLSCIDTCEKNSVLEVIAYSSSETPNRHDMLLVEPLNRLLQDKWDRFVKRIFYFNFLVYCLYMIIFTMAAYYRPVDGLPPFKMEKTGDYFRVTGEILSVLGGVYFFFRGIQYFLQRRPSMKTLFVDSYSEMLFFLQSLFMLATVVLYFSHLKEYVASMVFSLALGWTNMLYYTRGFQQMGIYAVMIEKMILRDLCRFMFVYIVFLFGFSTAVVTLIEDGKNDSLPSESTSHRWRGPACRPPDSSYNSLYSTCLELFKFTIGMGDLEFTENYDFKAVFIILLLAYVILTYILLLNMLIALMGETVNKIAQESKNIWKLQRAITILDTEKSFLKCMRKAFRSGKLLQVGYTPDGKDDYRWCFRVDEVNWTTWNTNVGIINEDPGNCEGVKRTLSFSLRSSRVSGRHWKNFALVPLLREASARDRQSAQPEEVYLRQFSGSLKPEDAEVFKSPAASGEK
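Fluo-8 calcium influx in TRPV1-expressing cells, kinetic read (ex 480/em 520 nm). Compound added and read 3 min for agonist activity, followed by capsaicin at EC20 final and 2 min further read for enhancement.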
TRPV1 potentiator – human TRPV1 potentiation; 320,000 tested, 0.02% active; AID 540277; Q8NER1; TRPV1-expressing cells, Fluo-8 calcium influx, capsaicin EC20 potentiation; potentiation, % at 8.33 µM; in the data active means potentiation above about 80%; inconclusive means between about 30% and that limit; further: 0% is about no effect
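TRPV1-expressing cells were cultured overnight at 35.5C and loaded with Fluo-8 calcium dye for 40 to 90 min at room temperature. After a 10 s baseline, compound was added and calcium influx was read kinetically for 3 min (ex 480/em 520 nm).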
Giardia kill – kills Giardia lamblia; Giardia lamblia trophozoite viability; activity change, % at 7.66 µM, hits read low; 340,000 tested, 0.15% active; AID 540267; in the data active means activity change below about -80%; inconclusive means between about -30% and that limit;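 further: parasites exposed to compound for two days anaerobically before the ATP read; on the % scale 0 is the no-effect control and ±100 the full control effect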
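Killing of trophozoites was scored by loss of ATP luminescence after a 48 hrs anaerobic exposure to compounds at 37 deg C, using 100 cells per well.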
FUS yeast rescue – rescues growth of FUS-expressing yeast; Potency, µM (highest dose often 76.6 µM), usual class: activators; AID 1347120; S. cerevisiae FUS-expressing, growth rescue, OD600, 24 h; 390,000 tested, 0.24% active;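 further: potency means the concentration at half of the fitted maximal effect; plate controls were DMSO vehicle for no effect and reference control for full effect; nearly all actives have a fitted effect of over 55% in size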
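Cultures pregrown in 2.5% raffinose medium are shifted to minimal medium containing 2% galactose to express toxic FUS. Compounds are tested at several concentrations. After 24hr at 30C, growth is quantified at 600 nm absorbance.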
ELG1 repair inh – ELG1-dependent DNA repair inhibition; AID 504467; Potency, µM (titrated, usually from 46.1 µM), without a hit: at the highest dose activity change, negative = inhibition, hits mostly inhibitors; HEK293T ELG1-luciferase reporter, luminescence, 16 h; DNA damage induced by 5-fluorouridine; 330,000 tested, 2.3% active; further: potency means the concentration at half of the fitted maximal effect; on the % scale 0 is the no-effect control and ±100 the full control effect; nearly all actives have a fitted effect of over 55% in size
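Step one: seed 2,000 cells per well. Step two: pin-transfer compound or DMSO alongside 5-fluorouridine. Step three: incubate 16 hr, 37 °C, 5% CO2. Step four: add ONE-Glo, wait 30 min, read luminescence.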
Active calls of the source: *. A selection: hits, their analogues and other compounds. The true share with any hit is near 2.3%. Unless noted, the call rests on the fitted dose curve; in most records, active means well fitted curve in the direction sought with a large enough effect; inconclusive means small, poorly fitted or top-dose-only effect, or another doubt; inactive means no such curve, though single readings can be large; an effect the other way counts as inactive or inconclusive.

Cc1ccc(NC(=O)C2CCCN(S(=O)(=O)c3ccc4c(c3)CCCC(=O)N4)C2)cc1N(C)C (stereo not drawn) was read as FUS yeast rescue inactive.
`Cc1cc2cc(CCNC(=O)c3cccc([N+](=O)[O-])c3)c(=O)[nH]c2cc1C` gave TRPV1 agonist -4.5, TRPV1 potentiator 15.5, Giardia kill 7.8, FUS yeast rescue inactive and ELG1 repair inh 23.1µM*.
`Cc1cc(-c2csc(NC(=O)c3cccc(S(=O)(=O)N(C)C)c3)n2)c(C)n1-c1ccccc1` gave TRPV1 agonist 2.8, TRPV1 potentiator 2.9, Giardia kill -1.6 and ELG1 repair inh inconclusive.
For CC(=O)NC(CC(=O)Nc1ccc(S(=O)(=O)NC2=NCCCCC2)cc1)c1ccccc1 (stereo not drawn) the results were TRPV1 agonist 2.1, TRPV1 potentiator 2.2, Giardia kill 5.7, FUS yeast rescue inactive and ELG1 repair inh 18.4%.
For O=C(N/N=C/c1ccc2cccc(OCc3ccccc3)c2n1)c1ccc(Br)cc1 the results were TRPV1 agonist -0.3, TRPV1 potentiator inconclusive, Giardia kill -3.6, FUS yeast rescue inactive and ELG1 repair inh 16.4µM*.
CS(=O)(=O)N1CCN(c2ccc(C(=O)NC34CC5CC(CC(C5)C3)C4)cc2[N+](=O)[O-])CC1 was read as TRPV1 agonist 5.3, TRPV1 potentiator -5.6, Giardia kill 1.3 and ELG1 repair inh 19.4%.
CC(C)(C)C1CCC(C(=O)Nc2ccc(N3CCOCC3)cc2N2CCOCC2)CC1 (stereo not drawn) was read as TRPV1 agonist inconclusive, TRPV1 potentiator -10.2, Giardia kill 2.6, FUS yeast rescue inactive and ELG1 repair inh 14.6µM*.
For Cc1c(C(=O)O)oc2c1-c1nn(Cc3ccccc3Cl)cc1CC2 the results were FUS yeast rescue inactive.
For CC(C)CC(=O)/C(=C\c1ccc(Cl)cc1Cl)n1cncn1 the results were TRPV1 agonist inconclusive, TRPV1 potentiator -8.4, Giardia kill -21.6, FUS yeast rescue inactive and ELG1 repair inh 20.6µM*.
`N#Cc1ccc(-c2nc3ccccc3nc2-c2ccccc2)cc1C#N` gave TRPV1 agonist -0.6, TRPV1 potentiator 18.8, Giardia kill -1.8, FUS yeast rescue inactive and ELG1 repair inh 16.4µM*.
`Cc1cccc(-c2cc3nc4c(c(N5CCCC(O)C5)n3n2)CCC4)c1` (stereo not drawn) gave TRPV1 agonist 26.2, TRPV1 potentiator -17.4, Giardia kill -8.4, FUS yeast rescue inconclusive and ELG1 repair inh 16.4µM*.
C=CCN(c1ccccc1)S(=O)(=O)c1cccc(C(=O)Nc2ccc(N3CCOCC3)cc2)c1 was read as TRPV1 agonist inconclusive, TRPV1 potentiator 12.6, Giardia kill 3.9, FUS yeast rescue inactive and ELG1 repair inh 14.6µM*.
`CCC(CC)C(=O)Nc1ccc2nc(SCC(=O)N3CCOCC3)sc2c1` gave FUS yeast rescue inactive.
`CCCn1c(=O)n(C)c(=O)c2c(SCC(=O)Nc3cc(C)on3)nc(C(C)(C)C)nc21` gave TRPV1 agonist 8.7, TRPV1 potentiator 1.6, Giardia kill -14.0, FUS yeast rescue inactive and ELG1 repair inh 8.2µM*.
For CCOC(=O)c1c(C)oc2ccc(N(C(C)=O)S(=O)(=O)c3c(C)cc(C)cc3C)cc12 the results were FUS yeast rescue inactive.
For OC1CCCN(c2c3c(nc4cc(-c5cccc(Cl)c5)nn24)CCC3)C1 (stereo not drawn) the results were TRPV1 agonist inconclusive, TRPV1 potentiator -2.0, Giardia kill 0.6, FUS yeast rescue inactive and ELG1 repair inh 20.6µM*.
Screening CCOC(=O)N/N=C\c1ccc([N+](=O)[O-])o1 returned TRPV1 agonist 0.5, TRPV1 potentiator -2.0, Giardia kill -94.6*, FUS yeast rescue inactive and ELG1 repair inh -25.9%.
CNc1ccc2c3c(cccc13)C(=O)N(C)C2=O was read as TRPV1 agonist 102.6*, TRPV1 potentiator -2.9, Giardia kill 3.2, FUS yeast rescue inactive and ELG1 repair inh -16.5%.
For O=C(Nc1ccc(N2CCCC2)c(Cl)c1)c1ccc([N+](=O)[O-])o1 the results were TRPV1 agonist -15.5, TRPV1 potentiator inconclusive, Giardia kill inconclusive, FUS yeast rescue inactive and ELG1 repair inh inconclusive.
Screening O=C(c1ccc(Cl)c(S(=O)(=O)N2CCOCC2)c1)N1CCN(Cc2ccccc2)CC1 returned TRPV1 agonist -0.2, TRPV1 potentiator -2.6, Giardia kill 7.9, FUS yeast rescue inactive and ELG1 repair inh -6.9%.
Screening Cc1coc2cc3oc(=O)c(CC(=O)NCc4ccc(F)cc4)c(C)c3cc12 returned FUS yeast rescue inactive.
For CCOc1ccccc1CNC(=O)c1ccc2nc(N3CCC(C)CC3)sc2c1 the results were FUS yeast rescue inactive.
`C=CCOc1ccc(-c2nc3c(c(=O)[nH]c(=O)n3CCC)n2CCCC)cc1` gave TRPV1 agonist -0.9, TRPV1 potentiator -6.5, Giardia kill 41.1, FUS yeast rescue inactive and ELG1 repair inh -0.4%.
`COc1ccc(C(=O)Nc2ccc(C)cc2C(=O)c2ccccc2)c(OC)c1` gave TRPV1 agonist 7.2, TRPV1 potentiator -13.4, Giardia kill 3.3 and ELG1 repair inh inconclusive.
O=C(COc1ccc(/C=N/NC(=O)CSCc2ccc([N+](=O)[O-])cc2)cc1)NCc1ccco1 was read as TRPV1 agonist 21.6, TRPV1 potentiator -13.6, Giardia kill -4.5, FUS yeast rescue inactive and ELG1 repair inh 23.1µM*.
`CCCNC(=O)OC[C@H]1O[C@H](CCO/N=C(\C)CCN2CCc3nc(-c4ccccc4)c(-c4ccccc4)cc3C2)C=C[C@@H]1Oc1ccc(OC)cc1` gave TRPV1 agonist 4.7, TRPV1 potentiator 8.0 and ELG1 repair inh 6.51µM*.
For Cc1ccc(S(=O)(=O)c2c(N)n(Cc3ccco3)c3nc4ccccc4nc23)cc1 the results were TRPV1 agonist 7.8, TRPV1 potentiator 13.1, Giardia kill 5.7, FUS yeast rescue 22.4µM* and ELG1 repair inh -11.1%.
`O=[N+]([O-])c1cccc(-c2nc(-c3cccs3)c(-c3cccs3)[nH]2)c1` gave TRPV1 agonist -0.8, TRPV1 potentiator 4.3, Giardia kill -7.9, FUS yeast rescue inactive and ELG1 repair inh inconclusive.
`COc1ccc(NC(=O)Nc2ccc3c(c2)C(=O)N([C@H](C)CO)C[C@H](C)[C@@H](CN(C)S(=O)(=O)c2ccc(F)cc2)O3)cc1` gave Giardia kill 6.0, FUS yeast rescue inconclusive and ELG1 repair inh -24.4%.
Cn1cnc(C(=O)NC2CCN(C(=O)OC(C)(C)C)CC2)c1C(=O)NC1CCN(C(=O)OC(C)(C)C)CC1 was read as Giardia kill 0.4, FUS yeast rescue inactive and ELG1 repair inh 10.3µM*.
For COc1ccc(Cc2nnc(N/N=C/c3ccc(O)cc3)[nH]c2=O)cc1OC the results were TRPV1 agonist -1.3, TRPV1 potentiator 7.7, Giardia kill 10.6 and ELG1 repair inh 5.8µM*.
CC(Sc1ncnc2ccccc12)C(=O)Nc1ccc2c(c1)OCO2 (stereo not drawn) was read as TRPV1 agonist 1.5, TRPV1 potentiator 10.3, Giardia kill 20.3, FUS yeast rescue inactive and ELG1 repair inh -2.2%.
`O=C(N/N=C/c1ccccc1Cl)c1ccncc1` gave TRPV1 agonist 6.1, TRPV1 potentiator -10.6, Giardia kill -0.7, FUS yeast rescue inactive and ELG1 repair inh 3.8%.

Compound activity from PubChem BioAssay.
